Results published in PubChem BioAssay (EPA / NIEHS).
Records with an inconclusive call do not appear. Active and inactive are the calls of the source. Rule for the calls, unless noted: active = hit-call score of the fitted dose curve at least 0.9, where 1 is the maximum; inactive = score below 0.9.

Experiment: CCTE_Harrill_HTTr_Apoptosis_MCF7: CCTE's 6-hour Apoptosis Assessment for the High-Throughput Transcriptomics (HTTr) Platform, in MCF-7 cells cultured in DMEM + 10% fetal bovine serum, Harrill Lab (AID 2284011)
How it was run: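 Read-out: CellEvent Caspase 3/7 Green signal by high content imaging, gain-of-signal indicating apoptosis. MCF-7 cells, DMEM + 10% FBS, eight-point dilution series, 6 h exposure. Curves fitted bidirectionally relative to DMSO negative control.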

outcome, inactive:
C[C@H]1O[C@@H](O[C@H]2[C@@H](O)C[C@H](O[C@H]3[C@@H](O)C[C@H](O[C@H]4CC[C@@]5(C)[C@H](CC[C@@H]6[C@@H]5C[C@@H](O)[C@]5(C)[C@@H](C7=CC(=O)OC7)CC[C@]65O)C4)O[C@@H]3C)O[C@@H]2C)C[C@H](O)[C@@H]1O
CC1(C)C2=CCCC(C)(C)[C@]23CC[C@H]1C3
COCCc1ccc(OCC(O)CNC(C)C)cc1 (stereo not given)
OCc1cccc(Oc2ccccc2)c1
CC1CCC(C(C)C)C(O)C1 (stereo not given)
CC(CN=Cc1ccccc1O)N=Cc1ccccc1O (stereo not given)
CC(=O)O[C@@H]1CC2CCC1(C)C2(C)C (stereo not given in full)
CC(=O)C1(C)CC2=C(CCCC2(C)C)CC1C (stereo not given)
CCOC(=O)[C@@H](C)Oc1ccc(Oc2nc3ccc(Cl)cc3o2)cc1
CCc1ccc(O)cc1
Oc1c(Cl)cc(Cl)c(Cl)c1Cc1c(O)c(Cl)cc(Cl)c1Cl
C[C@H](CCC(=O)NCC(=O)O)[C@H]1CC[C@H]2[C@@H]3[C@H](O)C[C@@H]4C[C@H](O)CC[C@]4(C)[C@H]3C[C@H](O)[C@]12C
CC(C=O)Cc1ccc(C(C)(C)C)cc1 (stereo not given)
O=C(O)CCCCCCCCC(=O)O
CC=Cc1ccc(OC)c(OC)c1
CC1=CC[C@@]23C[C@@H]1C(C)(C)[C@@H]2CC[C@H]3C
Brc1ccc(Br)c(Br)c1
C=CC(C)(O)CCC=C(C)C (stereo not given)
CCOC(=O)c1ccc(N)cc1
CCc1cc(Cc2cc(CC)cc(C(C)(C)C)c2O)c(O)c(C(C)(C)C)c1
C=CC(=O)OCCCC

Experiment: CCTE_Harrill_HTTr_CellCount_MCF7: CCTE's Cell Proliferation Assessment for the High-Throughput Transcriptomics (HTTr) Platform, Harrill Lab (AID 2284012; active = hit-call score of the fitted dose curve at least 0.9, where 1 is the maximum;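 note: cells exposed to compound for six hours; intended direction is loss of nuclei count meaning fewer cells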)
How it was run: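 Cell count from high-content imaging of Hoechst-labeled nuclei serves as viability/growth readout. Chemicals were applied to MCF-7 cells in eight concentrations for six hours, with fitting in both directions relative to DMSO.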

outcome, inactive:
C[C@H]1O[C@@H](O[C@H]2[C@@H](O)C[C@H](O[C@H]3[C@@H](O)C[C@H](O[C@H]4CC[C@@]5(C)[C@H](CC[C@@H]6[C@@H]5C[C@@H](O)[C@]5(C)[C@@H](C7=CC(=O)OC7)CC[C@]65O)C4)O[C@@H]3C)O[C@@H]2C)C[C@H](O)[C@@H]1O
COCCc1ccc(OCC(O)CNC(C)C)cc1 (stereo not given)
OCc1cccc(Oc2ccccc2)c1
CC1CCC(C(C)C)C(O)C1 (stereo not given)
CC(CN=Cc1ccccc1O)N=Cc1ccccc1O (stereo not given)
CC(=O)C1(C)CC2=C(CCCC2(C)C)CC1C (stereo not given)
CCOC(=O)[C@@H](C)Oc1ccc(Oc2nc3ccc(Cl)cc3o2)cc1
CCc1ccc(O)cc1
CC(C=O)Cc1ccc(C(C)(C)C)cc1 (stereo not given)

Experiment: CCTE_Shafer_MEA_acute_burst_number: CCTE's Neural Acute Assay for Single-Electrode Bursts, Shafer Lab (AID 2284013)
How it was run: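 Primary rat cortical neurons on 16-electrode MEA wells, DIV 13 or 15, exposed to compound (0.03-40 uM; ≥3 wells); 40-min recordings at 37 C before and after treatment. Burst count expressed as percent change from baseline, DMSO as negative control.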

outcome, inactive:
O=CN1CCOCC1
CC1(C)CCC[C@]2(C)[C@H]3CCO[C@]3(C)CC[C@@H]12
CN(C)C(=S)SC(=S)N(C)C
COCCc1ccc(OCC(O)CNC(C)C)cc1 (stereo not given)
CC(CN=Cc1ccccc1O)N=Cc1ccccc1O (stereo not given)
CCCCCCC(CO)CCCC (stereo not given)
O=C(Nc1ccc2c(O)c(N=Nc3ccc(N=Nc4ccc(S(=O)(=O)O)cc4)cc3)c(S(=O)(=O)O)cc2c1)c1ccccc1
Oc1c(Cl)cc(Cl)c(Cl)c1Cc1c(O)c(Cl)cc(Cl)c1Cl
C=CC(C)(O)CCC=C(C)C (stereo not given)
CCOC(=O)C(C#N)=C(c1ccccc1)c1ccccc1
